Assay results: PubChem BioAssay (NCATS)
Results filed as inconclusive are left out. Calls of active or inactive are those of the source. The call rests on the fitted dose curve; in most records, active means well fitted inhibition curve with a large enough effect; inconclusive means small, poorly fitted or top-dose-only effect; inactive means flat fitted curve, though single readings scatter. Where a SMILES comes first, the peptide text is derived from it. [ ]: non-standard residue; d: D form. The star is where a group is joined. ξ: configuration not given here. AFC = O=c1cc(C(F)(F)F)c2ccc(N*)cc2o1; ξLac(3-iPr) = CC(C)CC(O)C(=O)O; NMeV = CN[CH](C(=O)O)C(C)C; βAla = NCCC(=O)O

test: P-glycoprotein substrates identified in KB-8-5-11 adenocarcinoma cell line, qHTS therapeutic library screen (AID 1346987); details: KB-8-5-11 (P-gp overexpressing) viability, CellTiter-Glo, 72 h; series mostly up to 44.5 µM; activity change, negative = cytotoxicity: at the top concentration; further: nearly all actives have a fitted effect of over 65% in size
Procedure, shortened: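 KB-8-5-11, a colchicine-selected P-gp-overexpressing KB-3-1 subline, was grown without colchicine for the assay. Cells were seeded at 500 cells/well, dosed in concentration-response and incubated 72 h at 37 degree C, 5% CO2. Viability was read by CellTiter-Glo luminescence.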
On the % scale 0 is the no-effect control and ±100 the full control effect; potency means the concentration at half of the fitted maximal effect.

| SMILES | activity change, negative = cytotoxicity | Potency | outcome |
| --- | --- | --- | --- |
| C=C(C)C1CC[C@]2(C(=O)O)CC[C@]3(C(=O)O)[C@H](CCC4[C@@]5(C)CC[C@H](O)C(C)(C)C5CC[C@]43C)C12 (stereo partly drawn) | -0.661% [at 17.3 µM] (inactive) | – | – |
| CC/C=C/CC1=C(CCCCC(CCC(=O)O)OC(C)=O)CCC1=O (stereo not drawn) | -17.4% (inactive) | – | – |
| CC(=O)NC[C@H]1CN(c2ccc(N3CCN(C(=O)CO)CC3)c(F)c2)C(=O)O1 | -12.9% (inactive) | – | – |
| NC(=O)c1cccc2cn(-c3ccc(C4CCCNC4)cc3)nc12 (stereo not drawn) | -23.4% (inactive) | – | – |
| CC(C)CC1OC(=O)C2CCCN2C(=O)CCNC(=O)C(Cc2ccccc2)NC(=O)C(C(C)C)N(C)C(=O)C(C(C)C)N(C)C1=O (stereo not drawn) (cyclo([ξLac(3-iPr)][NMeV][NMeV]F[βAla]P); configuration not given here) | -10.3% [at 17.3 µM] (inactive) | – | – |
| C/C=C/c1ccc2oc(-c3ccc(O)c(OC)c3)c(C)c2c1 | -9.73% (inactive) | – | – |
| FC(F)(F)c1ccc(Nc2nc(-c3c(C(F)(F)F)nc4ccccn34)cs2)cc1 | – | 461 nM (active) | – |
| CCC(=O)O[C@H]1C(C)(C)[C@H]([C@@H](O)C(=O)OC)[C@]2(C)C(=O)[C@@]1(O)[C@H]1O[C@]13C1CC(=O)O[C@@H](c4ccoc4)[C@]1(C)CCC32 (stereo partly drawn) | 2.67% [at 17.3 µM] (inactive) | – | – |
| C[C@@H]1O[C@@H](O[C@@H]2[C@@H](O)[C@H](O[C@H]3[C@H](O[C@H]4CC[C@@]5(C)C(CC[C@]6(C)C5CC=C5[C@@H]7CC(C)(C)CC[C@]7(C(=O)O[C@@H]7O[C@H](CO)[C@@H](O)[C@H](O)[C@H]7O[C@@H]7O[C@@H](C)[C@H](O[C@@H]8O[C@@H](C)[C@H](O)[C@@H](O)[C@H]8O)[C@@H](O)[C@H]7O)CC[C@]56C)[C@@]4(C)CO)O[C@H](C(=O)O)[C@@H](O)[C@@H]3O)O[C@H](CO)[C@H]2O)[C@H](O)[C@H](O)[C@H]1O (stereo partly drawn) | 9.26% [at 9.29 µM] (inactive) | – | – |
| CC(C)=CCC/C(C)=C/CO[C@@H]1O[C@H](CO)[C@@H](O)[C@H](O)[C@H]1O | 2.83% (inactive) | – | – |
| CC(=O)O[C@H]1C[C@@]2(C)[C@@H](CC[C@H]3[C@@]4(C)C=CC(=O)[C@@H](C)[C@@H]4[C@H](O)C(=O)[C@@]32C)/C1=C(/CCC=C(C)C)C(=O)O | -11.8% [at 17.3 µM] (inactive) | – | – |
| C=CC(C)(C)C12C=C(OC)C(=O)N3C(C(C)C)C(=O)NC31N(OC)c1ccccc12 (stereo not drawn) | -0.395% [at 17.3 µM] (inactive) | – | – |
| Cc1c(NC(=O)c2cc(C(N)=O)nc3cc(F)ccc23)c(C(F)(F)F)nn1Cc1ccc(C#N)cc1 | -6.76% [at 17.3 µM] (inactive) | – | – |
| Cc1ccc(C(=O)Nc2noc3ccccc23)cc1 | 5.46% (inactive) | – | – |
| C/C1=C\CCC2=C[C@@H](OC2=O)c2c(C)coc2C1 | 5.15% (inactive) | – | – |
| CC1=C(C(=O)O[C@@H]2O[C@H](COC3OCC(O)C(O)C3O)[C@@H](O)[C@H](O)[C@H]2O)C(C)(C)CCC1 (stereo partly drawn) | -17.3% [at 17.3 µM] (inactive) | – | – |
| C=C1CCC2C(C)(COC(C)=O)CCCC2(C)C1CCC(C)CC(=O)O (stereo not drawn) | 7.67% (inactive) | – | – |
| CC(=O)N[C@@H](Cc1c[nH]c2ccccc12)C(=O)N[C@@H](CCC(=O)O)C(=O)N[C@@H](Cc1cnc[nH]1)C(=O)N[C@@H](CC(=O)O)C(=O)Nc1ccc2c(C(F)(F)F)cc(=O)oc2c1 (Ac-WEHD-{AFC}) | – | – | inactive |
| CCCC1(c2ccccc2)NC(=O)N(CC(=O)N(C)Cc2c(F)cccc2Cl)C1=O (stereo not drawn) | -35.4% (inactive) | – | – |
| COc1ccc(-c2cnc(-c3cccc4c3-c3ccccc3C4=O)o2)cc1 | – | 89.3 nM (active) | – |
| CN(C)c1ccc2c(c1)OC(N)=C(C#N)C2c1cccc(C(F)(F)F)c1 (stereo not drawn) | – | 326 nM (active) | – |
| CC(=O)O[C@H]1C[C@@](O)(C(C)C)C2[C@@H](OC(=O)c3ccc(O)cc3)C[C@@]3(C)O[C@H]3C[C@]21C (stereo partly drawn) | -6.91% [at 17.3 µM] (inactive) | – | – |
| C=CC1(C)C=C2CCC3C(C)(C)C(O[C@@H]4O[C@@H](CO)[C@H](O)[C@H]4O)CCC3(C)C2CC1O[C@@H]1O[C@H](C)[C@H](O)[C@H](O)[C@H]1O (stereo partly drawn) | -0.0169% [at 17.3 µM] (inactive) | – | – |
| CC(C)(C)OC(=O)N1CCC(OCc2nc(-c3ccncc3)no2)CC1 | -0.687% (inactive) | – | – |
| CS(=O)(=O)N(CC(=O)NCC1CC1)c1cc(C(F)(F)F)ccc1Cl | -5.71% (inactive) | – | – |
| CC(=O)OC1CC2(C)C3=CCC4(C)C5C(O)C(O)C(C(C)C)C5(C)CCC4(C)C3CCC2C(C)(C)C1OC1OC(CO)C(O)C(O)C1O (stereo not drawn) | – | – | inactive [at 17.3 µM] |
| C/C=C/c1cc(OC)c2c(c1)[C@@H](C)[C@@H](c1ccc(O)c(OC)c1)O2 | -9.55% (inactive) | – | – |
| O=C(Nc1ccc(Cl)cc1F)c1ccccc1O | – | 7310 nM (active) | – |
